# The entries come from a sample that favours hits as a whole.
# Pf Dd2 growth – blocks in vitro growth of P. falciparum Dd2. P. falciparum Dd2 growth, SYBR Green, 72 h. Potency, µM (top dose mostly 28.9 µM), without a hit: at the top dose activity, negative = inhibition, most hits filed as inhibitors. hit rate 4.3% among 120,000; active = well fitted inhibition curve with a large enough effect;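 also: plate controls were DMSO vehicle for no effect and reference drug for full effect; nearly all actives have a fitted effect of over 65% in size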
#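 Readout: SYBR Green fluorescence, 485 nm excitation, 535 nm emission, after ~16 h lysis at 37C. Before that, Dd2-infected red cells (2.5% hematocrit) grew 72 h with compound, 29 uM top final concentration.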
# * = called active by the depositor; i = inactive; [ ] = dose if it differs, or a comment. Potency is read from the fitted curve at half-maximal effect.
SMILES,Pf Dd2 growth
C#CCOc1c(Br)cc(C2C(C(=O)OC)=C(C)NC3=C2C(=O)c2ccccc23)cc1OCC (centres undefined),i
CNC(=O)N1CCC(C2CCN(C(=O)C3CCCC3)C2)CC1 (centres undefined),-11%
COc1ccc(C(=O)N2CCCC(c3nc(-c4ccccc4)no3)CCNC(=O)CC2)c(OC)n1 (centres undefined),11µM*
Fc1ccc(-c2noc([C@@H]3Cc4nc[nH]c4CN3Cc3ccccc3)n2)cc1Cl,i
CCOC(=O)c1cc(-c2ccc(C)cc2)n(CC(=O)Nc2cc(C)ccc2C)c1C,3%
Cc1c(F)cccc1NC(=O)N1CCC(N2CC3CC(C2)[C@H]2CCCC(=O)N2C3)CC1 (some centres undefined),2%
Cc1ccc(C(=O)N2CCCN(Cc3ccncc3)C(c3ccccc3)CC(=O)NCC2)cn1 (centres undefined),i
COCC(=O)NC1CCC12CCN(Cc1ccc(C)o1)CC2 (centres undefined),-15%
O=C(NCc1cccnc1)c1ccc2c(c1)N(C(=O)c1ccc(F)cc1)CC2,-9%
COC(=O)CNC(=O)c1nc(-c2ccccc2OC)c2cnccn12,10%
Cc1cccc(NC(=O)NCC2CCOCC2)c1C,-12%
CCOC(=O)c1ccc(N2C(=O)c3n[nH]c(C)c3C2c2cccc(Br)c2)cc1 (centres undefined),13µM*
CCN(CC)C(=O)Cn1c(=O)cc(C)c2c(C)nn(C)c21,i
O=C(Nc1ccc([C@@H](O)[C@H]2COCC(=O)N2Cc2ccccc2)cc1)c1ccc(F)cc1,i
Cc1ccsc1C(=O)N1CCn2c(nnc2[C@@H]2C[C@@H](O)CN2Cc2ccccc2)C1,i
CCC(Cn1cnc(-c2ccccc2)c1-c1ccc(C#N)cc1)N1CCN(C)CC1 (centres undefined),8.9µM*
O=C(Nc1cccc2ccccc12)O[C@@H]1CO[C@H]2[C@@H]1OC[C@@H]2n1nnnc1Sc1ccccc1,i
Cc1cc(C)c(CNC(=O)c2nc(-c3ccccc3)cc3[nH]ccc23)c(=O)[nH]1,-1%[44.1 µM]
Cc1cccc(CNC(=O)c2ccc3c(c2)c(C)c(C)n3Cc2ccccc2)c1,-3%
CCC1CCCCN1CCCNC(=O)c1ccc2c(c1)N(Cc1cccc(Cl)c1)C(=O)c1ccccc1S2(=O)=O (centres undefined),-6%
Cc1ncsc1CN1CCCN(S(=O)(=O)c2ccccc2)CCC(=O)NCC1,-21%
COc1ccccc1N1CCN([C@H]2[C@@H]3OC[C@@H](O3)[C@@H](NCc3ccc(F)cc3)[C@@H]2O)CC1,7.9µM*
O=C(C1CCCC1)N1CCC(n2cc(-c3nc(-c4ccccc4)no3)nn2)CC1,229%
CN(Cc1ccccc1)C(=O)[C@H]1O[C@H](CCN2CCOCC2)CC[C@@H]1O,-11%[44.1 µM]
Fc1ccc(CCC2CCCNC2)cc1F (centres undefined),7.1µM*
SMILES,Pf Dd2 growth
CCc1noc(-c2ccn3c(CNC(=O)C4CCCCC4)nnc3c2)n1,i
CCc1ccc(NC(=O)C2CCC(CNS(=O)(=O)c3ccc4c(c3)CC(C)N4C(C)=O)CC2)cc1 (centres undefined),10µM*
CCN1CCN(CCCNC(=O)Cn2c(-c3cccs3)cc3cc(Cl)ccc32)CC1,11µM*
Cn1nc(C(=O)N2CCCC(CN3CCCC3)CC2)c2ccccc21 (centres undefined),3.2µM*
COCC(=O)NCC1c2cc(OC)c(OC)cc2CCN1C(=O)Nc1cccc(F)c1 (centres undefined),i
CC(=O)N1Cc2ccccc2CC2(CCCN(Cc3ccc(O)cc3)C2)C1 (centres undefined),-20%
Cc1cc(C(F)(F)F)nn1CC(=O)N1CC[C@H](CO)[C@H](NC(=O)C2CC2)C1,-9%
CCOc1ccccc1NC(=O)Cn1c(=O)c(-c2noc(CC)n2)c2n(c1=O)CCCC2,i
Fc1ccc2nc(CO[C@H]3CN(Cc4cccnc4)C[C@H]3F)[nH]c2c1,-20%[44.1 µM]
COCc1ccc2c(c1)c(OC(C)(C)C(=O)NCCCn1ccnc1)nn2Cc1ccccc1,-13%
CCC(C)NC(=O)CSc1c2c(nc3cc(Cl)ccc13)CCCC2 (centres undefined),-9%
CC(C)N1CCC(N2CCCC(N3CCN(c4cccc(C(F)(F)F)c4)CC3)C2)CC1 (centres undefined),14µM*
CCOC(=O)c1c(C)[nH]c(CCC(=O)NCCCN2CCN(c3ccc(F)cc3)CC2)c1C,-17%
COc1ccc(-c2cn3c(n2)CO[C@@H](CNS(=O)(=O)c2ccc(C)cc2)C3)cc1,13µM*
Cc1cc(C)n(CCC(=O)N2CCC(Cc3nc(-c4ccccc4)n[nH]3)CC2)n1,i
CNC(=O)c1ccc(CC2CCN(C(=O)C3CC3)CC2)cc1,i
C[C@H]1[C@@H]2[C@H]3OC(=O)[C@@H](C)[C@@H]3CC[C@@]2(C)CC[C@@H]1NC(=O)c1ccncc1,i
CC(O)CN1CC2(CCC1=O)CCN(CCCn1ccnc1)CC2 (centres undefined),0%
Cc1ccc(-c2ccc3nnc(CNC(=O)c4cnccn4)n3n2)cc1,1%
O=C(CCc1ccccc1)N1CCC(Oc2ccc(C(=O)N3CCOCC3)cn2)CC1,11%
COC(=O)[C@@H]1Cc2c([nH]c3ccccc23)[C@H]2C[C@@H](NCCCn3ccnc3)C[C@@H](c3cccc(Cl)c3)N21,2.2µM*
O=C(Nc1nc2n(n1)C(c1ccc(F)cc1)C=C(c1ccc(Cl)cc1)N2)c1ccc([N+](=O)[O-])cc1 (centres undefined),4µM*
CCOc1ccc(C2NC(=O)N(CC(=O)N3CCC(C)CC3)C3=C2C(=O)OC3)cc1 (centres undefined),i
O=C(c1cc2ccc3cccnc3c2[nH]1)N1CCN(c2cccc(C(F)(F)F)c2)CC1,i
COc1ccccc1N1CCN(c2csc3ccccc3c2=O)CC1,-10%
SMILES,Pf Dd2 growth
CN(C)CCNC(=O)c1nc2nc(-c3ccccc3)c(Nc3ccc(F)cc3)cc2n1C,7.1µM*
CN(C)C[C@H]1O[C@H](Cc2cc(CN(C)Cc3ccccc3)on2)CC[C@@H]1O,-19%[44.1 µM]
CCCCNc1ccc(-c2nc(-c3ccco3)no2)cc1[N+](=O)[O-],14%
CNC(=O)C1(N2CCC[C@H]2C(=O)NC(C)(C)C)COC1,-12%[44.1 µM]
CSCC(=O)N1CCC(C2CCN(S(C)(=O)=O)CC2)C1 (centres undefined),7%
CCC(C)NC(=O)c1ccc2c(c1)N(Cc1cccc(Cl)c1)C(=O)c1ccccc1S2=O (centres undefined),-23%
CCCCNC(=O)C1c2ccccc2C(=O)N(CCOC)C12CCCCC2 (centres undefined),-13%
CC[C@H]1CN(C(C)=O)CC[C@H]1CC(=O)Nc1nccs1,-13%[44.1 µM]
Cc1cn2cc(CNC(=O)c3ccc(CN4CCCN(C)CC4)[nH]c3=O)nc2s1,-16%
COc1cc(OC)cc(C(=O)N2CCCN(c3cc(-c4ccc(C)c(C)c4)[nH]n3)CC2)c1,11µM*
CCn1ccc(C(=O)N2CCC3(CC2)CC(N(Cc2ccccc2)C2CC2)CCO3)n1 (centres undefined),i
O=C(c1nc(-c2ccc(Cl)nc2)c2cnccn12)N1CCOCC1,5%
Cc1ccccc1Cn1cnc2c(oc3ccccc32)c1=O,8.9µM*
COCCn1ncc(N2CCCC(CC(=O)NCCN3CCCC3)C2)cc1=O (centres undefined),39%
CCc1noc(-c2cn(C3CCCN(C(=O)c4ccc(C)s4)C3)nn2)n1 (centres undefined),-17%
CC(C)Oc1ccc2c(NC(=O)C3CCOCC3)nn(CC(F)(F)F)c2c1,-12%
Nc1nccc(N2CCN(Cc3ccccc3F)C(CCO)C2)n1 (centres undefined),-11%
Cc1cccn2c(CC(=O)N3Cc4[nH]cnc4CC3C(=O)O)cnc12 (centres undefined),2%
Cc1ncsc1CN1C(=O)CO[C@H](c2ccc(NC(=O)c3ccccc3)cc2)[C@H]1CO,-18%
